Screening data deposited in PubChem BioAssay by National Center for Advancing Translational Sciences (NCATS).
Sampled rows, rich in hits. Any-hit rate of the full collection: about 11%.
Pf growth 48h: Primary qHTS for delayed death inhibitors of the malarial parasite plastid, 48 hour incubation. P. falciparum luciferase growth in erythrocytes, 48 h. Potency, µM (series often up to 28.7 µM), without a hit: at the highest dose activity change, negative = inhibition, most hits filed as inhibitors. actives 5.9% (n = 310,000); note: % is set by controls: 0 for no effect and ±100 for the full control effect
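Read-out is firefly luciferase luminescence from an integrated reporter in P. falciparum, so falling signal marks reduced parasite growth. Infected erythrocytes were at 2% hematocrit and 0.1% parasitemia (final) in Albumax-supplemented RPMI 1640.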
VACV mCherry inh: qHTS for Stage-Specific Inhibitors of Vaccinia Orthopoxvirus: mCherry Reporter Primary qHTS; Vaccinia virus mCherry reporter infection, fluorescence; Potency, µM (highest dose often 36.5 µM), inactives show at the top dose activity change, negative = inhibition, most hits filed as inhibitors; actives 0.63% (n = 310,000); AID 720579, 2013; calls by dose curve; tested in A549 cells; note: % is set by controls: 0 for no effect and ±100 for the full control effect; nearly all actives have a fitted effect of over 35% in size
NS1 function inh: qHTS Assay for Inhibitors of Influenza NS1 Protein Function | actives 0.4% (n = 270,000) | Potency, µM (titrated, usually from 46.1 µM), inactives show at the top dose activity, positive = more growth; calls by dose curve; note: actives are rising curves; nearly all actives have a fitted effect of over 50% in size
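OD600 was taken as the measure of yeast growth restored by compound in an NS1-expressing S. cerevisiae strain. Cells had been washed out of glucose medium and diluted 1:100 into galactose -URA medium, pH 6.0.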
Vaccinia Venus: qHTS for Stage-Specific Inhibitors of Vaccinia Orthopoxvirus: Venus Reporter Primary qHTS; Vaccinia virus Venus reporter expression, fluorescence; Potency, µM (titrated, usually from 36.5 µM), for the others: top-dose activity change, negative = inhibition, usual class: inhibitors; actives 0.46% (n = 330,000); AID 720580, 2013; calls by dose curve; tested in A549 cells; note: % is set by controls: 0 for no effect and ±100 for the full control effect; nearly all actives have a fitted effect of over 30% in size
HCV inhibitor: qHTS Assay for Inhibitors of Hepatitis C Virus (HCV); Potency, µM (titrated, usually from 41.8 µM), for the others: at the highest dose activity change, negative = inhibition, most hits filed as inhibitors; actives 3.4% (n = 340,000); Huh7.5.1 HCVcc-Cre infection, luciferase reporter, 44 h; note: % is set by controls: 0 for no effect and ±100 for the full control effect
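Antiviral activity was scored by luciferase reporter output from cells infected with HCVcc-Cre (~0.5 moi) in presence of compound, 44 h infection period, cells seeded 1,000/well 4 h prior.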
Pf growth 96h: Primary qHTS for delayed death inhibitors of the malarial parasite plastid, 96 hour incubation; P. falciparum luciferase reporter growth, 96 h; Potency, µM (doses to about 28.7 µM), inactives show top-dose activity change, negative = inhibition, hits mostly inhibitors; actives 6.9% (n = 320,000); note: % is set by controls: 0 for no effect and ±100 for the full control effect
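Parasite growth measured via integrated firefly luciferase reporter in P. falciparum. Infected erythrocytes at 2% hematocrit, 0.05% parasitemia final were treated 96 hours at 37 C under 5% CO2, and luminescence was read.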
Starred values were filed as active, the others as inactive; i = inactive; ? = inconclusive; · = no result given; [ ] = remark or other dose. Unless noted, calls come from the whole dose curve; as a rule, active = well fitted inhibition curve with a large enough effect; inconclusive = small, poorly fitted or top-dose-only effect, or another doubt; inactive = no such curve, though single readings can be large or run the other way. Potency is the fitted concentration of half-maximal effect.

SMILES	Pf growth 48h	VACV mCherry inh	NS1 function inh	Vaccinia Venus	HCV inhibitor	Pf growth 96h
Cc1cc(-c2cccc(Br)c2)c(C#N)c(N)n1	16.9%	-5.8%	·	6.0%	?	?
COc1ccccc1NC(=O)CSCC(=O)N1c2ccccc2CCc2ccccc21	?	-30.2%	-42.4%	?	25.1µM*	5.86µM*
C=CCc1cccc(CNc2nc3ccccc3n2CCC)c1O	11.7µM*	·	-42.8%	·	?	·
Cc1ccc(OCCN2CCNCC2)c([N+](=O)[O-])c1	11.7%	·	14.6%	·	6.5%	14.3%
CC(C)Sc1ccc([N+](=O)[O-])cc1C(=O)Nc1ccncc1	?	i[7.34 µM]	-1.3%	-8.2%[7.34 µM]	-2.7%	1.17µM*
O=C(NCCN1CCOCC1)c1cccc(S(=O)(=O)N2CCCC2)c1	8.4%	-14.6%	4.0%	-8.6%	13.0%	-13.1%
O=C(Nc1ccncc1)c1ccccc1F	12.0%	-16.6%	-11.2%	-12.0%	-9.5%	11.5%[5.75 µM]
CC1CCCCN1c1ncnc2ccccc12 (stereo not given)	·	-7.3%	-6.5%	-29.5%	?	11.4%
COc1cc2c(cc1OC)/C(=C/C(=O)c1ccc([N+](=O)[O-])c(C)c1)NCC2	9.28µM*	·	3.9%	·	?	5.22µM*
O=C(Nc1nnc(CCS(=O)(=O)c2ccc3ccccc3c2)s1)c1cccs1	15.4%	-7.9%	11.1%	-1.9%	?	17.3%
O=C(C[C@@H]1CC[C@@H](NC(=O)Nc2cccc(F)c2)[C@@H](CO)O1)NCC1CCCCC1	·	34.4%	·	-1.4%	·	·
CC1CN(c2nc3ccccn3c(=O)c2C=O)CC(C)O1 (stereo not given)	20.1%	·	4.4%	·	-5.6%	11.7µM*
Cc1ccc(OCCNS(=O)(=O)c2ccc(N3CCCC3=O)cc2)cc1	-2.1%	·	2.7%	?	?	?
O=C(NC1CCCCC1)N1CCN(c2ccc(Cl)cc2)CC1	?	-21.7%	-35.7%	-10.0%	?	1.85µM*
CCOc1ccc(NC(=O)CCN2CCN(S(=O)(=O)c3cc(Cl)ccc3OC)CC2)cc1	?	·	-13.5%	?	?	2.62µM*
Cc1cc(C(=O)NCc2ccc3c(c2)OCO3)ccc1[N+](=O)[O-]	1.3%	·	10.3%	·	-17.9%	87.3%
COc1ccc(C(C(=O)NC2CCCC2)N(C(=O)c2snc(-c3ccc(F)cc3)c2N)c2ccc(OC)cc2)cc1 (stereo not given)	?	·	1.7%	·	?	5.22µM*
COc1cnc(-c2ccccc2)nc1Oc1ccccc1C	?	·	7.2%	2.0%	-15.6%	?
COc1ccc(C(=O)Nc2ccccc2N2CCOCC2)cc1Br	?	-7.8%	-51.3%	-5.7%	-25.6%	?
CCCCCCN1C[C@H](n2cc(-c3ccc(F)cc3)nn2)[C@@H](O)C[C@@H]1c1ccc(C)cc1	·	28.2µM*	·	?	·	·
COc1ccc2c(C)nc(Nc3nc(-c4ccccc4)cc(=O)[nH]3)nc2c1	2.6%	?	6.2%	3.98µM*	5.62µM*	-7.6%
Cc1ccccc1NC(=O)CN1CCN(Cc2ccccc2)CC1	-12.0%	-7.9%	17.1%	-2.9%	6.6%	54.3%
CCn1c(-c2ccccn2)nc2cc(S(=O)(=O)N(C)C)ccc21	46.0%	-11.4%	-17.9%	-10.9%	11.8%	43.0%
COc1ccccc1-c1cc(C(=O)N2CCN(S(=O)(=O)c3ccc(C)cc3)CC2)[nH]n1	0.465µM*	-26.4%	17.9%	-18.8%	?	14.7µM*
Cc1ccc(-c2ncccc2OC(=O)C23CC4CC(CC(C4)C2)C3)cc1	?	-6.1%	-34.4%	-13.0%	3.9%	9.28µM*
SMILES	Pf growth 48h	VACV mCherry inh	NS1 function inh	Vaccinia Venus	HCV inhibitor	Pf growth 96h
O=C(CSc1nnc(-c2cccnc2)o1)c1cc2ccccc2oc1=O	7.38µM*	·	?	-1.2%	?	1.0%
COc1ccc(C(=O)Nc2nnc(Cc3ccccc3)s2)c(OC)c1	?	-10.5%	21.4%	-12.3%	-13.4%	0.0%
CCOc1cccc2sc(Nc3nc4ccc(NC(C)=O)cc4s3)nc12	?	-26.2%	14.8%	?	4.47µM*	?
C=CCn1c(=NC(=O)c2ccc(S(=O)(=O)N3CCCc4ccccc43)cc2)sc2cc(S(N)(=O)=O)ccc21	5.22µM*	-14.4%	?	-28.1%	?	4.65µM*
O=C(CC1CCCC1)NNC(=O)c1ccc(Br)cc1	92.7%	·	·	·	6.9%	91.6%
O=c1oc2ccccc2n1Cc1ccccc1Cl	3.9%	-24.8%	-5.1%	-2.9%	16.6%	4.65µM*
CC(C)(C)n1nnnc1C(c1cccc(C#N)c1)N1CCCc2ccccc21 (stereo not given)	9.28µM*	-14.1%	?	-7.6%	-0.7%	22.9%
CCOC(=O)c1ccc(NC(=O)CSc2nnc(-c3cccs3)n2C)cc1	?	i	4.8%	-17.5%	-0.4%	3.29µM*
CCN(C(=O)CCN1C(=O)/C(=C/c2ccccc2)SC1=S)C1CCS(=O)(=O)C1 (stereo not given)	13.1µM*	?	-13.3%	?	?	7.38µM*
COc1ccc(N(CC(=O)N/N=C/c2ccc(-c3ccc([N+](=O)[O-])cc3)o2)S(=O)(=O)c2ccc(C)cc2)cc1Cl	?	7.8%	13.6%	0.0%	2.9%	?
COc1ccc(C2CC(O)(c3ccccc3)Oc3c(C)ccc(C)c32)cc1 (stereo not given)	9.28µM*	?	-94.3%	?	?	?
CCCOc1ccc(/C=C/C(=O)NC2CCCCC2)cc1OC	-10.4%	-21.3%	-2.5%	-13.8%	?	?
O=S(=O)(c1ccc(Br)cc1)c1cnc2ccccc2n1	?	?	·	-11.0%	?	11.7µM*
N#CCC(CNc1ncc(C(F)(F)F)cc1Cl)OC(=O)c1cccc(C(F)(F)F)c1 (stereo not given)	?	?	-14.5%	-26.5%	8.9%	5.86µM*
Clc1ccc2c(c1)N=C(N1CCNCC1)c1ccccc1N2	·	?	·	-24.0%	·	·
COC(=O)c1sc(-c2ccc(Cl)cc2)cc1NC(=O)/C=C/C(=O)O	-15.2%	-23.8%	-6.9%	-12.4%	-13.5%	0.3%
Cc1ccc(S(=O)(=O)N(Cc2ccccc2)c2ccccc2C(=O)NCc2ccco2)cc1	10.4µM*	-12.3%	-45.1%	-19.5%	?	5.86µM*
CCOc1ccc(NC(=O)CN(C)C(=O)c2nc3nc(C)cc(C)n3n2)cc1OCC	-17.6%	·	·	·	19.2%	-29.7%
CCOc1ccc(C2C=C(c3ccc(C)cc3)Nc3ncnn32)cc1 (stereo not given)	10.4µM*	·	-94.4%	·	·	135.7%
CC(=O)Nc1c2c(nn1-c1ccc(C)cc1C)CSC2	?	-0.6%	-2.6%	-12.2%	18.0%	10.4µM*
